Sampled rows, rich in hits. Any-hit rate of the full collection: about 1.8%.
SUMO Mot1 rescue: yeast Mot1-301 growth rescue at high temperature, primary screen, SUMOylation pathway inhibitor project, S. cerevisiae, ATP luminescence, 38.5C. S. cerevisiae Mot1-301 growth rescue; percent above DMSO median, 100 means doubled. growth rescue, % at 18.8 µM. 1% of 320,000 active. AID 2716, 2010;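 active means every valid replicate shows activation above 250% relative to neutral control wells; inactive means the rest, any valid replicate at or below 250%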;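 further: OY570 slx delta 5 strain wells were the positive control but not used for scaling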
NALP1 inh: NALP1 inflammasome inhibitors in reconstituted yeast, colorimetric, S. cerevisiae, triplicate retest. S. cerevisiae NALP1/ASC/caspase-1 growth, X-gal OD620, 72 h. inhibition, % at 10 µM. 0.61% of 280,000 active; in the data active means inhibition mostly above about 24%, no sharp cut-off; inactive means mostly below about 32%
PolyA inh: polyadenylation inhibitors in yeast reporter cells, primary screen, luminescence, S. cerevisiae; S. cerevisiae SKY197-pL101 polyadenylation reporter, beta-gal luminescence; efflux-impaired pdr1/pdr3 knockout yeast; score 100 = 6 SD above DMSO; activity score, % at 12 µM; 0.02% of 300,000 active; AID 1875, 2009;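 active means lowest replicate activity score at least 50, where 100 means six control SD above control mean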;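 further: yeast exposed to compound for 9 h at 30 °C; higher score means more reporter readthrough which indicates perturbed polyadenylation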
NALP3 yeast inh: NALP3 inflammasome inhibitors in reconstituted yeast, primary screen, luminescence, uHTS. Yeast reconstituted NLRP3/ASC/caspase-1, beta-gal luminescence, 24 h. AID 2825, 2010. inhibition, % at 10 µM. 0.39% of 330,000 active;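 active means inhibition of 50% or more; inactive means inhibition below 50%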;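 further: plate controls were induced DMSO wells for no effect and uninduced yeast grown without galactose for full effect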
Active calls of the source: *; x = not tested or not shown; ! = a repeat was not active.

SMILES	SUMO Mot1 rescue	NALP1 inh	PolyA inh	NALP3 yeast inh
CC(C)Sc1nc(N2CCOCC2)c2c(c1C#N)CC(C)(C)SC2	-3.9	35.6*	-2.1	4.1
COC(=O)c1[nH]c2c(c1C)C(=O)CCC2	-12.0	33.4*	-8.1	8.1
N#CC1=C(N)Oc2cc(O)ccc2C1c1cccs1 (stereo unspecified)	84.4	23.5	3.0	24.1
O=C(CS(=O)(=O)c1ccc(F)cc1)N1CCN(c2ccccc2)CC1	513.9*	x	-10.1	1.3
CCn1c(=O)c(-c2ccccc2)c(O)c2ccccc21	2.7	-27.7	-7.4	-6.8
COc1cccc(C(=O)Nc2nc3ccccc3[nH]2)c1	61.8	1.0	-20.0	29.9
Clc1cccc(Oc2ncccn2)c1	9.4	27.4	0.3	18.9
CC(=O)/C(=C/Nc1ccc(Oc2ccccc2)cc1)c1ccccc1	11.0	33.9	-25.0	28.7
Cc1ccc(S(=O)(=O)N2CCN(S(=O)(=O)N3CCOCC3)CC2)c(C)c1	15.8	42.8*	-2.8	-2.0
COc1cccc(C2C(C(=O)c3ccc(C)o3)=C(O)C(=O)N2CCN2CCOCC2)c1OC (stereo unspecified)	6.7	15.2	9.2	8.1
COc1cc(C)ccc1NC(=O)Cc1csc(NC(=O)Nc2ccccc2OC)n1	178.3	x	-17.7	0.5
COc1cc(C(=O)NCc2cccs2)ccc1OCc1c(C)noc1C	4.9	x	x	4.3
C/C=C(\C)C(=O)OC1c2c(ccc3ccc(=O)oc23)OC(C)(C)C1OC(C)=O (stereo unspecified)	170.9	1.2	-11.4	9.8
C[N+]1(C)CCC(OC(=O)C(O)(c2ccccc2)C2CCCC2)C1 (stereo unspecified)	373.1*	x	-13.3	19.2
CCCCCC1C/C(=N\O)C=C(C)C1C(=O)OC (stereo unspecified)	308.9*	11.2	-3.1	21.5
O=C(Nc1ccc(Cl)cc1)ON=C1CCCC1	7.3	94.5*	-39.4	13.7
S=C(Nc1ccccc1)N1CCn2cccc2C1c1cccnc1 (stereo unspecified)	47.4	17.9	7.0	2.6
N/C(Cc1ccc(Cl)cc1)=N\OC(=O)C1CCCCC1	17.3	47.1*	-7.6	10.0
N#C/C(=C\c1ccc(O)c(O)c1)C(=O)NCCc1ccccc1	273.9*	x	x	29.1
O=C(NCC(c1ccco1)N1CCCC1)c1cccc(NS(=O)(=O)c2ccc(Br)cc2)c1 (stereo unspecified)	73.2	x	-6.3	10.6
Cc1nn(C(C)(C)C)c(OC(=O)c2ccc3c(c2)OCO3)c1Sc1ccccc1	109.3	6.7	-21.3	0.0
O=C(c1csc(Nc2cccc3ccccc23)n1)N1CCCC1	607.2*	x	-2.7	2.2
CC(=O)c1nc2ccccc2n1S(=O)(=O)c1ccc(C)cc1	-8.2	27.8*	2.0	-12.9
Cc1c(C(=O)Nc2ccccn2)oc2ccccc12	15.6	0.1	-4.8	0.7
CCOC(=O)c1ccc(NC(=O)N2CCCCCC2)cc1	8.9	43.3*	-12.1	27.5
SMILES	SUMO Mot1 rescue	NALP1 inh	PolyA inh	NALP3 yeast inh
Cc1ccc(C)c(S(=O)(=O)N2CCN(c3ncccn3)CC2)c1	17.3	33.8*	6.6	42.6
O=[N+]([O-])c1ccccc1SN(Cc1ccccc1)c1ccccn1	375.5*	-16.2	14.6	-57.7
Cc1ccc(OCCN2CCN(CC(O)Cn3c4ccccc4c4ccccc43)CC2)cc1 (stereo unspecified)	-6.8	76.3*	0.2	33.3
CC(C)(C)S(=O)(=O)c1ccc(S(=O)(=O)C(C)(C)C)s1	949.5*	-10.6	-5.9	12.9
CCCCCC(=O)Nc1ncc2c(n1)CC(c1cccs1)CC2=O (stereo unspecified)	-4.9	38.2*	-1.1	25.7
Cc1cc(NC(=O)C(C)SCC(=O)O)no1 (stereo unspecified)	-27.0	-10.0	15.5	-3.9
COc1ccccc1CN(CC(=O)NCc1ccc2c(c1)OCO2)C(=O)c1ccc2c(c1)OCCO2	x	-3.2	7.1	5.9
CN1CCN(c2ccc(Cl)cc2NC(=O)C2COc3ccccc3O2)CC1 (stereo unspecified)	-26.9	31.5*	12.2	20.2
COn1c(=S)[nH]c2ccccc2c1=O	-4.3	2.0	x	0.4
CCC(C)(C)n1nnnc1C(c1ccc2ncccc2c1)N1CCCC(C)C1 (stereo unspecified)	341.6*	-6.3	14.1	14.3
COc1cc(N2CCCC2)c(OC)cc1/C=C(/C#N)c1cccc(F)c1	12.0	43.8*	4.1	x
CCCCNC(=O)c1onc(CSc2nc3ccccc3[nH]2)c1C(=O)NCCCC	-7.0	15.4	19.0	2.7
Nc1c(C(=O)O)ccc2c1C(=O)c1ccccc1C2=O	1.7	5.2	-8.7	34.1
CC(=O)Nc1ccc(NC(=O)CSc2nnc(CNc3ccc(F)cc3)n2CC2CCCO2)cc1 (stereo unspecified)	289.0	15.3	-16.4	7.6
CCOc1cccc(/C=N/N2C(C)CCCC2C)c1O (stereo unspecified)	9.6	7.2	8.0	22.3
N#C/C(=C/c1cc[nH]c1)C(N)=S	294.9*	-1.2	-9.8	9.4
O=C1Nc2ccc(Br)cc2C12NNc1ccccc1O2 (stereo unspecified)	308.7*	-26.0	-23.1	22.7
CCCOc1ccc(NC(=O)C2CC(=O)N3CCCN=C3S2)cc1 (stereo unspecified)	47.7	23.0	-1.9	6.8
Cc1ccccc1N1CCN(C2CCCN(C(=O)CCC(=O)N(C)C)C2)CC1 (stereo unspecified)	293.9*	8.1	-4.4	20.2
O=C(CSc1nc2ccccc2s1)Nn1cnnc1	3.5	24.2*	-1.4	-12.3
COC(=O)c1sc2ccccc2c1-n1cccc1C(=O)C(=O)Nc1ccc(C)cc1	-10.1	10.1	-12.3	16.3
CSc1cccc(NC(=S)N(CCN(C)C)C(C)c2ccncc2)c1 (stereo unspecified)	318.3*	x	-12.8	-10.9
O=C(/N=C1\NC(=O)C(F)(C(F)(F)F)S1)NC1CCCCC1 (stereo unspecified)	128.1	5.7	1.5	22.3
Cc1ccc(C(=O)COC(=O)c2cn(-c3ccccc3)nc2-c2ccccc2)cc1[N+](=O)[O-]	2.2	26.2	-10.9	2.5
CC(=O)Nc1sc2c(c1C(c1ccc(Cl)cc1)N1CCOCC1)CCCC2 (stereo unspecified)	195.4	-1.2	-2.3	15.6
SMILES	SUMO Mot1 rescue	NALP1 inh	PolyA inh	NALP3 yeast inh
Cc1ccc2[nH]c(=O)c(CN(CCCN(C)C)C(=O)Nc3ccc(F)cc3)cc2c1	284.4	9.3	13.5	3.7
CCOc1cc(/C=C2\C(=O)N(c3nc(-c4ccc(Br)cc4)cs3)N=C2c2ccccc2)ccc1O	368.2	7.8	0.3	-9.9
Cn1nc(C(C)(C)C)cc1C(=O)NNC(=O)c1ccc(C(F)(F)F)cc1	304.4*	x	7.7	18.0
CCCCn1c(/C=C/c2ccco2)nc2ccccc21	12.2	54.9*	-26.0	7.6
CCOc1cc(CNC2CCCC2)cc(Cl)c1OCc1ccc(F)cc1	1.4	96.6*	-3.3	40.3
CCc1c(C)c(C#N)c2nc3ccccc3n2c1NC	12.3	14.5	5.7	10.9
CC(=O)Nc1nc2ccc(NC(=O)c3ccco3)cc2s1	-26.3	4.7	0.3	0.5
CCOc1ccccc1C(=O)N[C@H](C(=O)Nc1cc(S(=O)(=O)N(C)C)ccc1OC)C(C)C	7.9	23.8*	1.1	-3.3
